# Test results taken from PMC7862700, “An all-to-all approach to the identification of sequence-specific readers for epigenetic DNA modifications on cytosine”.
# Columns and labels:
# Test in all cases: DAPPL (digital affinity profiling via proximity ligation, sequencing); 10 mM Tris-HCl pH 7.5, 50 mM NaCl, 1 mM DTT, 4% glycerol, room temperature, 30 min; GST-TFs on glutathione beads, 16-mer random dsDNA library, 0.1% formaldehyde crosslink after washing; high values mean tight binding
# FEV = target: T1, FEV (Homo sapiens, UniProt Q99581 1-238); settings: protein: recombinant; tags: N-terminal GST; dsDNA, one strand shown
# T1 sequence: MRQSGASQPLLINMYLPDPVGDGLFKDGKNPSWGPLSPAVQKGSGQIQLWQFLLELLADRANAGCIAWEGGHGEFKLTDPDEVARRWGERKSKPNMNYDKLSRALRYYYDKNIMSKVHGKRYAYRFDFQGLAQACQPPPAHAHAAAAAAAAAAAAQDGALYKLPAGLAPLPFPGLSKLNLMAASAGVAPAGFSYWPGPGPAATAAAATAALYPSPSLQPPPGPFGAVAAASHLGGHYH
# Procedure, shortened: (§1)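 Binding signal is each hexamer's read frequency for a factor divided by its frequency in the tag-only sample. The factors were GST-fused human transcription factors from yeast, captured on glutathione beads, DNA-barcoded and pooled with that sample. Pools were incubated with 200 nmole of a random double-stranded 16-mer DNA library in Tris/NaCl/DTT/glycerol buffer at room temperature for 30 min, then washed, crosslinked with 0.1% formaldehyde, proximity-ligated with BsaI/T4 ligase (1 h, 37 °C), PCR-amplified and sequenced on an Illumina NextSeq500.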
# ETV5 = ETV5 (Homo sapiens, UniProt P41161 1-510); settings: protein: recombinant; tags: N-terminal GST; dsDNA, one strand shown
# Procedure, shortened: as §1
# HSF1 = HSF1 (Homo sapiens, UniProt Q00613 1-529); settings: protein: recombinant; tags: N-terminal GST; chain copies: 3; dsDNA, one strand shown
# Procedure, shortened: as §1
# SPIC = target: T2, SPIC (Homo sapiens, UniProt Q8N5J4 1-248); settings: protein: recombinant; tags: N-terminal GST; dsDNA, one strand shown
# T2 sequence: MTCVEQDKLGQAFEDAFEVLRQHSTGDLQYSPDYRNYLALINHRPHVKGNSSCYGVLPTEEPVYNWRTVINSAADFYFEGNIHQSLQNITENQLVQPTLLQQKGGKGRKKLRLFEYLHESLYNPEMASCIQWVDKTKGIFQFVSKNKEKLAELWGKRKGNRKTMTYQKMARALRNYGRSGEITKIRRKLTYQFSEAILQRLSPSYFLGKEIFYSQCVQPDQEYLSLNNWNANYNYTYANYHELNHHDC
# Procedure, shortened: as §1
# ELK4 = target: T3, ELK4 (Homo sapiens, UniProt P28324-2 1-405); settings: protein: recombinant; tags: N-terminal GST; dsDNA, one strand shown
# T3 sequence: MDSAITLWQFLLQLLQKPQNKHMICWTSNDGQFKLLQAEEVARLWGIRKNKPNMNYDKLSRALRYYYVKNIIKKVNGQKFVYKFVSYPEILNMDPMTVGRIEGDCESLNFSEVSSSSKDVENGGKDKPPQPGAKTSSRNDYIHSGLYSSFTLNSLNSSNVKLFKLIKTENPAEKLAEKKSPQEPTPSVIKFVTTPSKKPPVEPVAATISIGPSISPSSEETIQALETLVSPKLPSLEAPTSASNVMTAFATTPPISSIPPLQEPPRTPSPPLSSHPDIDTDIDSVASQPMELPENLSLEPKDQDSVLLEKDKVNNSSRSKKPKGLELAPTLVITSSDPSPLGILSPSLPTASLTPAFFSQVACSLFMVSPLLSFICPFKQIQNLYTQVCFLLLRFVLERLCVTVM
# Procedure, shortened: as §1
# ELF3 = target: T4, ELF3 (Homo sapiens, UniProt P78545 1-371); settings: protein: recombinant; tags: N-terminal GST; dsDNA, one strand shown
# T4 sequence: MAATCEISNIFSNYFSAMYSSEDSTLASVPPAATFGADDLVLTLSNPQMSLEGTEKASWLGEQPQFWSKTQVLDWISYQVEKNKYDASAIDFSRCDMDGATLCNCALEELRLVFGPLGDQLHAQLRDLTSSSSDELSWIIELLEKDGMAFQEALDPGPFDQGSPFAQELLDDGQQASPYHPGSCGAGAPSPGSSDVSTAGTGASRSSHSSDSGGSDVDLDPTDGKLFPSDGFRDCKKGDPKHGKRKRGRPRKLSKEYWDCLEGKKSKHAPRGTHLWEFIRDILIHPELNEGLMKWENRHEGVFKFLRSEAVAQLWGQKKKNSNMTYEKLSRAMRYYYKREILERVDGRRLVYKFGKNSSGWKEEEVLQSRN
# Procedure, shortened: as §1
# CRX = CRX (Homo sapiens, UniProt O43186 1-299); settings: protein: recombinant; tags: N-terminal GST; dsDNA, one strand shown
# Procedure, shortened: as §1
# ETV1 = ETV1 (Homo sapiens, UniProt P50549 1-477); settings: protein: recombinant; tags: N-terminal GST; dsDNA, one strand shown
# Procedure, shortened: as §1
# ERF = target: T5, ERF (Homo sapiens, UniProt P50548 1-548); settings: protein: recombinant; tags: N-terminal GST; dsDNA, one strand shown
# T5 sequence: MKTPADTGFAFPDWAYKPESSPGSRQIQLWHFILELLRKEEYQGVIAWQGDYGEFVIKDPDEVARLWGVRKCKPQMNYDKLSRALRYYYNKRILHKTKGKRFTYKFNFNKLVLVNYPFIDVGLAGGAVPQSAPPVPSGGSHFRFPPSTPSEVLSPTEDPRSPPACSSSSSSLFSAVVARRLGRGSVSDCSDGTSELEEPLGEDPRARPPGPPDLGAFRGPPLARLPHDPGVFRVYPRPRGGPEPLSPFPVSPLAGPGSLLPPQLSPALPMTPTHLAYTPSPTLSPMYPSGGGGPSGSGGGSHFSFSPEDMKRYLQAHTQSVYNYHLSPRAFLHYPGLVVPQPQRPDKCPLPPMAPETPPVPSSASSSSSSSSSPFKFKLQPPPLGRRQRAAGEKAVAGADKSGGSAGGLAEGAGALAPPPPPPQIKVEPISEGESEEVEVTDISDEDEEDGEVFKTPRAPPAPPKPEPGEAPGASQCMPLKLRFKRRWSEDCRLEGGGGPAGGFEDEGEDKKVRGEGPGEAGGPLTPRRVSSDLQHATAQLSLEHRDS
# Procedure, shortened: as §1
# ETV3 = target: T6, ETV3 (Homo sapiens, UniProt P41162-2 1-143); settings: protein: recombinant; tags: N-terminal GST; dsDNA, one strand shown
# T6 sequence: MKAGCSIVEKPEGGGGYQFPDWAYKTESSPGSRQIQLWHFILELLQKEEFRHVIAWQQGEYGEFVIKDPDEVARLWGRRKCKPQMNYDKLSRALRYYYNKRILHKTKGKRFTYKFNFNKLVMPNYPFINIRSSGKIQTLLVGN
# Procedure, shortened: as §1
# ETV6 = ETV6 (Homo sapiens, UniProt P41212 1-452); settings: protein: recombinant; tags: N-terminal GST; dsDNA, one strand shown
# Procedure, shortened: as §1
# ELF4 = ELF4 (Homo sapiens, UniProt Q99607 1-663); settings: protein: recombinant; tags: N-terminal GST; dsDNA, one strand shown
# Procedure, shortened: as §1
# ETV3L = target: T7, ETV3L (Homo sapiens, UniProt Q6ZN32 1-361); settings: protein: recombinant; tags: N-terminal GST; dsDNA, one strand shown
# T7 sequence: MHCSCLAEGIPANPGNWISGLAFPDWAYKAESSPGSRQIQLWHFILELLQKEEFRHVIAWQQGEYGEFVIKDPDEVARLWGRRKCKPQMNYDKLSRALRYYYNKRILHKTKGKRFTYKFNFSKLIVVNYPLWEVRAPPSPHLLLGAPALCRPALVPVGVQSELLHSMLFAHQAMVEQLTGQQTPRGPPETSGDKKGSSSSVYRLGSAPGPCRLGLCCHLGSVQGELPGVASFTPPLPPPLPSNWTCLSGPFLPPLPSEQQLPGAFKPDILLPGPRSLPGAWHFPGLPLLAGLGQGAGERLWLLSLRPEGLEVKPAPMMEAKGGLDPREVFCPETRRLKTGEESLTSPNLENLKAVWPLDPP
# Procedure, shortened: as §1
# ETV7 = target: T8, ETV7 (Homo sapiens, UniProt Q9Y603 1-341); settings: protein: recombinant; tags: N-terminal GST; dsDNA, one strand shown
# T8 sequence: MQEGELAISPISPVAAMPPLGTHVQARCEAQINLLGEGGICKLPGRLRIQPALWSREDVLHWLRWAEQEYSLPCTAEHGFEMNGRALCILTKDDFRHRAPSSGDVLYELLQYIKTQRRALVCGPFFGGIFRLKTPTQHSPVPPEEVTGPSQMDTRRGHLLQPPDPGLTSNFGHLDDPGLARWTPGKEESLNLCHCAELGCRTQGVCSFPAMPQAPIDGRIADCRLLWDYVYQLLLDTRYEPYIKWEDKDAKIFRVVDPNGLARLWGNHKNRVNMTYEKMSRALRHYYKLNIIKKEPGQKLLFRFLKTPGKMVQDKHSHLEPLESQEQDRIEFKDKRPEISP
# Procedure, shortened: as §1
# ETS2 = target: T9, ETS2 (Homo sapiens, UniProt P15036 1-469); settings: protein: recombinant; tags: N-terminal GST; dsDNA, one strand shown
# T9 sequence: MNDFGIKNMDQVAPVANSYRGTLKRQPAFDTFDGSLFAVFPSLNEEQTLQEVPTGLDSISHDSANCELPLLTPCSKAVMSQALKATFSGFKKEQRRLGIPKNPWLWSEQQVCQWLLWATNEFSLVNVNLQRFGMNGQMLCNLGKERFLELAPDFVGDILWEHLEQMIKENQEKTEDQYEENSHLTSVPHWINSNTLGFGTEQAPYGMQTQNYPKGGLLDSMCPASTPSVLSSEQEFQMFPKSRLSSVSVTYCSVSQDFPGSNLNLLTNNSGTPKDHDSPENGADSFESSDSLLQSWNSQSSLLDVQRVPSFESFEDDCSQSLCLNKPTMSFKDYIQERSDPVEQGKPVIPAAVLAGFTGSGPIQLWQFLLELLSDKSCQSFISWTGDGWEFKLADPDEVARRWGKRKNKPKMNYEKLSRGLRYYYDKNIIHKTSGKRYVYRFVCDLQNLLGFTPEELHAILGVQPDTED
# Procedure, shortened: as §1
# SPDEF = target: T10, SPDEF (Homo sapiens, UniProt O95238 1-335); settings: protein: recombinant; tags: N-terminal GST; dsDNA, one strand shown
# T10 sequence: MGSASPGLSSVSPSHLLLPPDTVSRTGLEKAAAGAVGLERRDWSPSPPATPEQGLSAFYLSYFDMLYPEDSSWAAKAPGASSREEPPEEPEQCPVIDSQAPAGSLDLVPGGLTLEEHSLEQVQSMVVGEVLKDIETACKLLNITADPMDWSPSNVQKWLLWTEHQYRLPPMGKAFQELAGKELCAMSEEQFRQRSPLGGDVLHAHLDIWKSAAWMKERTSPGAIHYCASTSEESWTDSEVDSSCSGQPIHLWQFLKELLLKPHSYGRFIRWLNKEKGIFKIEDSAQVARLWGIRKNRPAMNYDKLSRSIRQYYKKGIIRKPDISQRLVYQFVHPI
# Procedure, shortened: as §1
# ELF5 = target: T11, ELF5 (Homo sapiens, UniProt Q9UKW6-2 1-255); settings: protein: recombinant; tags: N-terminal GST; dsDNA, one strand shown
# T11 sequence: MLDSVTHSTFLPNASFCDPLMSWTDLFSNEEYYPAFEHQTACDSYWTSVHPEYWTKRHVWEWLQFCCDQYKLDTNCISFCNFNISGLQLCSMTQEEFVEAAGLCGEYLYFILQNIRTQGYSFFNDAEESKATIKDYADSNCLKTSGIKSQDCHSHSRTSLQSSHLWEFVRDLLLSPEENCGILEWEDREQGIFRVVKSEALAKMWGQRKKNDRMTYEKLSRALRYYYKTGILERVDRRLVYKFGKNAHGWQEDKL
# Procedure, shortened: as §1
# ETV6, sequence (P41212 whole entry): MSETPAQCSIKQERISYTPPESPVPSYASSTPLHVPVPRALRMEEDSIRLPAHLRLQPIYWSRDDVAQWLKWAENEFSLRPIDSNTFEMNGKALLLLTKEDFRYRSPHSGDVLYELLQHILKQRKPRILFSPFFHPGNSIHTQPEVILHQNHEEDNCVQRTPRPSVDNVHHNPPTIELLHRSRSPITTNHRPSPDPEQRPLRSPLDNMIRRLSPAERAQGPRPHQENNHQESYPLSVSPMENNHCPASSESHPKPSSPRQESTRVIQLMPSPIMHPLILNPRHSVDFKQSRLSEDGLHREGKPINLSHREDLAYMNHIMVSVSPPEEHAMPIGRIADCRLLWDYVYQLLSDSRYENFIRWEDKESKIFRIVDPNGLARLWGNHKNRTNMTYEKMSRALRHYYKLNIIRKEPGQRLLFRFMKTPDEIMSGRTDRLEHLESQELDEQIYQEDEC
# ETV1, sequence (P50549 whole entry): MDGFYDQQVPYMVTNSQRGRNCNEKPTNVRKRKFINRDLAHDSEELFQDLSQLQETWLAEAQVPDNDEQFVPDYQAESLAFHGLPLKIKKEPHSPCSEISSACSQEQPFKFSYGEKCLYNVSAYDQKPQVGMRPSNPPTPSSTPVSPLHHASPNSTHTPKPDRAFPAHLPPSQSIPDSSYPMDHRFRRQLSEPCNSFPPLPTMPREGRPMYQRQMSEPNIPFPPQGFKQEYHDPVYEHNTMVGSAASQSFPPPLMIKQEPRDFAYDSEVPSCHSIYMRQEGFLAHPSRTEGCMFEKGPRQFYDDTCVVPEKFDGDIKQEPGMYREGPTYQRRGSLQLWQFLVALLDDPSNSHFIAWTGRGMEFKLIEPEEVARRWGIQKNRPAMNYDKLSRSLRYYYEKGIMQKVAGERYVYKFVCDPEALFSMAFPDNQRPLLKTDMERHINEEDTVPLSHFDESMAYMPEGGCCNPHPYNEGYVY
# ETV5, sequence (P41161 whole entry): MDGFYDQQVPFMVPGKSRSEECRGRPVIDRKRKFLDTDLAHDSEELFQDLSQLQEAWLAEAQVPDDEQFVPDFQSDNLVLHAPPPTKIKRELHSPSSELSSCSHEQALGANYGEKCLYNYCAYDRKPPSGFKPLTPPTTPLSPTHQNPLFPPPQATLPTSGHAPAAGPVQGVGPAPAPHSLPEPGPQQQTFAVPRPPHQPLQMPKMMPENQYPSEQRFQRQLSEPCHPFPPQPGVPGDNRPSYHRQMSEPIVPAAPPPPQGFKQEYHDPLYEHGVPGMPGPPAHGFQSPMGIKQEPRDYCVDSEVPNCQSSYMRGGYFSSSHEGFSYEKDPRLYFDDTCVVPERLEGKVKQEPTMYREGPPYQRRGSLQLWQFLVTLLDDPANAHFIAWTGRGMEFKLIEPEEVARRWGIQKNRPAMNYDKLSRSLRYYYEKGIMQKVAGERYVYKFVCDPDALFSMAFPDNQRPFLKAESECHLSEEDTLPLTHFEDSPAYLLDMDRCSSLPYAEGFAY
# CRX, sequence (O43186 whole entry): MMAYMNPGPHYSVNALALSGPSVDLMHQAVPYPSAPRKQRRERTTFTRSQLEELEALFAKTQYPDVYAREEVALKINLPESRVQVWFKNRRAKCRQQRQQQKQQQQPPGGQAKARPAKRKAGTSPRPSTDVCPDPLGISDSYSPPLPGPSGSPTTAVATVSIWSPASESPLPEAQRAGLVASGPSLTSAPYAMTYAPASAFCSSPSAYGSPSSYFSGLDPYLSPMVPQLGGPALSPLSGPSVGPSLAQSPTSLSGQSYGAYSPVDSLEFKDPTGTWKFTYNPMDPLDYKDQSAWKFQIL
# HSF1, sequence (Q00613 whole entry): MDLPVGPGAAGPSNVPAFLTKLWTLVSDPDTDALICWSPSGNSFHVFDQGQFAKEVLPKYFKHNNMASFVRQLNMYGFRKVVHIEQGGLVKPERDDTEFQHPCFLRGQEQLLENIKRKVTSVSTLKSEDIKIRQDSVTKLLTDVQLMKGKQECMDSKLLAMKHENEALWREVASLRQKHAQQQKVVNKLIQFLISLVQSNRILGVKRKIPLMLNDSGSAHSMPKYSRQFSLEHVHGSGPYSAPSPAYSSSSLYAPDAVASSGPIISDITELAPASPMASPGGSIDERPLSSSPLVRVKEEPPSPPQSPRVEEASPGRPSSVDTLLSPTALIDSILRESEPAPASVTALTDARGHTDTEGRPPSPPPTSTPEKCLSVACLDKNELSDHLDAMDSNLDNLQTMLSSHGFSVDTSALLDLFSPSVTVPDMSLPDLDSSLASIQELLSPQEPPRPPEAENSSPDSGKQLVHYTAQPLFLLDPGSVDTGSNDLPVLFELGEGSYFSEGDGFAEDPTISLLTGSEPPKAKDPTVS
# ELF4, sequence (Q99607 whole entry): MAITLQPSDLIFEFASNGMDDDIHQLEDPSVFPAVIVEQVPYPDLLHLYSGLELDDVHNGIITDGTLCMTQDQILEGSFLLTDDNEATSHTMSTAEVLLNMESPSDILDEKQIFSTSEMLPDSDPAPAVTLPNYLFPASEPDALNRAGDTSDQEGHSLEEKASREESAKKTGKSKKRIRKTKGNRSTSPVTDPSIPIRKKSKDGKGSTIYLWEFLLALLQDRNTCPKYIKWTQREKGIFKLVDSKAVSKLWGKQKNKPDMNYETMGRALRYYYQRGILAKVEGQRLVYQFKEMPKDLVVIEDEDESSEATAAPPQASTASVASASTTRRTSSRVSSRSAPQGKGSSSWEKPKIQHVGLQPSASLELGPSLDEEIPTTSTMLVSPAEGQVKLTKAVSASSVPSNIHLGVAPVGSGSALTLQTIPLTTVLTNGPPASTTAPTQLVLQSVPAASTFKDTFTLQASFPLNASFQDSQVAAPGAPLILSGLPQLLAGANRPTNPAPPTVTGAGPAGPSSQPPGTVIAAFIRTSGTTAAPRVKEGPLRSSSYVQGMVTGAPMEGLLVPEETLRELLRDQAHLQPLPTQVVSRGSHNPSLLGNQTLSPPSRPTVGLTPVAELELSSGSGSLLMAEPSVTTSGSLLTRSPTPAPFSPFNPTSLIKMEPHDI
Sequence,binding signal (FEV),binding signal (ETV5),binding signal (HSF1),binding signal (SPIC),binding signal (ELK4),binding signal (ELF3),binding signal (CRX),binding signal (ETV1),binding signal (ERF),binding signal (ETV3),binding signal (ETV6),binding signal (ELF4),binding signal (ETV3L),binding signal (ETV7),binding signal (ETS2),binding signal (SPDEF),binding signal (ELF5)
AAAGCC,"1.03 fold enrichment (6-mer frequency, TF over GST control)","1.02 fold enrichment (6-mer frequency, TF over GST control)","1.14 fold enrichment (6-mer frequency, TF over GST control)","1.14 fold enrichment (6-mer frequency, TF over GST control)","1.02 fold enrichment (6-mer frequency, TF over GST control)","1.01 fold enrichment (6-mer frequency, TF over GST control)","1.42 fold enrichment (6-mer frequency, TF over GST control)","1.03 fold enrichment (6-mer frequency, TF over GST control)","1.01 fold enrichment (6-mer frequency, TF over GST control)","1.05 fold enrichment (6-mer frequency, TF over GST control)","1.01 fold enrichment (6-mer frequency, TF over GST control)",–,–,–,–,–,–
AAATCG,"1 fold enrichment (6-mer frequency, TF over GST control)","1.04 fold enrichment (6-mer frequency, TF over GST control)","1.18 fold enrichment (6-mer frequency, TF over GST control)","1 fold enrichment (6-mer frequency, TF over GST control)",–,"1.03 fold enrichment (6-mer frequency, TF over GST control)","1.26 fold enrichment (6-mer frequency, TF over GST control)","1.05 fold enrichment (6-mer frequency, TF over GST control)",–,"1.03 fold enrichment (6-mer frequency, TF over GST control)","1.05 fold enrichment (6-mer frequency, TF over GST control)","1.11 fold enrichment (6-mer frequency, TF over GST control)","1.09 fold enrichment (6-mer frequency, TF over GST control)","1.08 fold enrichment (6-mer frequency, TF over GST control)",–,–,–
TGGAAA,"1.03 fold enrichment (6-mer frequency, TF over GST control)","1.14 fold enrichment (6-mer frequency, TF over GST control)","2.23 fold enrichment (6-mer frequency, TF over GST control)","1.17 fold enrichment (6-mer frequency, TF over GST control)",–,"1.15 fold enrichment (6-mer frequency, TF over GST control)","1.23 fold enrichment (6-mer frequency, TF over GST control)","1.11 fold enrichment (6-mer frequency, TF over GST control)","1.08 fold enrichment (6-mer frequency, TF over GST control)","1.08 fold enrichment (6-mer frequency, TF over GST control)","1.23 fold enrichment (6-mer frequency, TF over GST control)","1.12 fold enrichment (6-mer frequency, TF over GST control)","1.2 fold enrichment (6-mer frequency, TF over GST control)","1.19 fold enrichment (6-mer frequency, TF over GST control)","1.1 fold enrichment (6-mer frequency, TF over GST control)","1.04 fold enrichment (6-mer frequency, TF over GST control)","1.12 fold enrichment (6-mer frequency, TF over GST control)"
